Data reported in ChEMBL document CHEMBL4513216, “Probing the Open Global Health Chemical Diversity Library for Multistage-Active Starting Points for Next-Generation Antimalarials” (ACS Infect Dis, 2020).
The whole screen tested about 69,000 compounds, of which about 8,600 (12%) showed an effect of 50% or more. The entries come from a sample that favours strong results as a whole.

System: Plasmodium berghei
Assay: Screen against P. berghei liver stage (PbLuc), transformed with Luciferase, at 10uM
Format: functional, HepG2
Conditions: tested at 10 uM

| SMILES | INHIBITION [%] |
| --- | --- |
| CC(NCc1ccc(OCC(N)=O)cc1)c1ccc(Cl)cc1 (centres undefined) | 43.3 |
| CN(C(=O)CC1=CCCCC1)C1CCCN(C2Cc3ccccc3C2)C1 (centres undefined) | 28.3 |
| COc1cccc(CN2CCN(c3ccc4nncn4n3)C(C)C2)c1 (centres undefined) | 83 |
| Cc1nn(C)cc1Cn1c(=O)c(C)nc2ccccc21 | -11.4 |
| CCOCC1CCCN(C(=O)NCc2cn3c(C)cccc3n2)C1 (centres undefined) | 21.6 |
| CCSCc1ccnc(NC(=O)C2CCCO2)c1 (centres undefined) | -4.26 |
| N#Cc1c(Cl)nsc1NCc1cccnc1OC1CCCC1 | 85.9 |
| O=C(c1ccc(Sc2ccccn2)cc1)N1CCCSCC1 | -1.3 |
| CNC(=O)CCOC(=O)c1cccc(-n2ccc(C(F)(F)F)n2)c1 | 24.8 |
| c1ccc2c(N3CCCC3Cn3cccn3)ncnc2c1 (centres undefined) | 76.9 |
| CC(=O)N1CCC(NC(=O)Cc2nc3nc(C)cc(C)n3n2)CC1 | 4.25 |
| CCc1n[nH]c(C2CN(CCc3ccncc3)CCO2)n1 (centres undefined) | 23.6 |
| CNC(=O)[C@@H]1C[C@H](n2cc(-c3ccc(Cl)cc3)nn2)CN1 | 30.3 |
| COc1ccccc1-n1cc(CN2CCN(C)[C@@H]3CS(=O)(=O)C[C@@H]32)cn1 | 50.1 |
| CC(=O)N1CC2(CCN(C(=O)c3ccc4c(c3)OCCO4)CC2)C1 | -38.1 |
| Cc1n[nH]c(C)c1Sc1ccccc1NC(=O)CN1CCCC1 | 3.17 |
| COc1ccc(OC)c(C(C)Nc2ncnc3c2NC(=O)CN3)c1 (centres undefined) | 24.2 |
| CCCC(=O)N1Cc2ccccc2CC2(CCN(C)C2)C1 (centres undefined) | 40 |
| COCCN(Cc1ccccn1)Cc1sccc1C | 15.2 |
| CC1CCCN(S(=O)(=O)NCc2ccccc2Cn2cncn2)C1 (centres undefined) | 37.4 |
| O=C(NCCc1cnccn1)c1ccc(S(=O)(=O)NC2CCC2)cc1 | 40.3 |
| COc1ccc(CN2C[C@@H]3CCCO[C@@H]3[C@H](NC(=O)CC3CC3)C2)cc1 | -3.52 |
| CC(=O)OC1CN(c2nc3c(C(F)(F)F)cccc3s2)C1 | -107 |

| SMILES | INHIBITION [%] |
| --- | --- |
| CC(C)c1nn(C)cc1CNCc1cccnc1N(C)C | 14.7 |
| CC(C)NC(=O)Nc1ccc(CNCc2cccc(OC(F)F)c2)cc1 | 38.6 |
| CCOc1nnc(CN2CCCC(c3nc4ccccc4[nH]3)C2)s1 (centres undefined) | 22.8 |
| COc1ccc(C)cc1CCNS(=O)(=O)c1ccc2c(c1)CCC(=O)N2 | 56.3 |
| Cc1ccc(N2N=C(C(N)=O)S(=O)(=O)c3cccnc32)cc1 | 41.5 |
| CC(=O)N1CCC(c2noc(C3CCC(=O)N3)n2)CC1 (centres undefined) | 18.4 |
| CC(C)NC(=O)c1nc(COc2ccc3c(c2)OCO3)no1 | 32.8 |
| CCc1ccccc1-c1cc(OC)nc(N)n1 | 35 |
| CNC(=O)[C@@H](C)NC(=O)c1cc(-c2ccc(F)cc2)c(C)s1 | 12.4 |
| Cc1ccn(-c2ccnc(N3CCSCC3)n2)n1 | 30 |
| CSCCC(=O)N1C[C@H](Nc2ccnc(C)n2)[C@@H](C(C)C)C1 | -15.5 |
| O=C(COCC(=O)N1CCCCCC1)NCc1cccc(Br)c1 | 14.1 |
| Cc1cc(CN2CCN(C(=O)c3ccc(=O)n(C)c3)CC2)no1 | 7.19 |
| c1cncc(N2CCO[C@H]3CN(CC4CCOC4)C[C@H]32)c1 (some centres undefined) | 62 |
| Cc1nccc(N2CCCC(c3nnc(Cn4ccnc4C)n3C)C2)n1 (centres undefined) | 1.74 |
| Cn1cc(CN2CCc3onc(C(=O)N4CCCC4)c3C2)cn1 | 33.5 |
| Cc1nn(C)c2c(N3CCN(C(=O)C4CCCCC4)CC3)ncnc12 | 44.1 |
| CCc1nnc(Nc2cc(C)nc(C3CN(C(C)=O)CCO3)c2)s1 (centres undefined) | -4.25 |
| NS(=O)(=O)c1ccc(NCc2ccccc2F)cc1C(F)(F)F | 82.3 |
| Cc1ccc(CN(CCN(C)C)C(=O)Nc2cnn(C)c2)s1 | 46.4 |
| NC(=O)CSc1nccc(-c2ccc3c(c2)OCO3)n1 | -22.6 |
| Cc1csc(CNc2cnc3c(c2)c(C)nn3C)n1 | 16 |
| COc1ccc(CCC(=O)Nc2ccncc2C)cc1 | 12.8 |

| SMILES | INHIBITION [%] |
| --- | --- |
| c1cnc(N2CCOCC3(CCCN(CC4CC4)C3)C2)cn1 (centres undefined) | 26.8 |
| OCC1(CCOc2ccccc2)CCN(c2ccc(Cl)cn2)CC1 | 32.2 |
| CC(=O)N1CCC(c2c(CN(C)C)cnc3cc(C)nn23)CC1 | -0.8 |
| CC(C)N1CCc2ncn(C)c2C1C(=O)NCCN1CCCC1 (centres undefined) | 67.4 |
| Cc1nc(C(C)C)sc1C(C)N(C)C(=O)c1ccc(=O)n(C)c1 (centres undefined) | 16.1 |
| Cc1cccc(C(=O)N2C[C@@H]3OCCN(C(C)C)[C@@H]3C2)n1 | 18.8 |
| c1ccc(CN2CCC(NCCSc3ncn[nH]3)C2)cc1 (centres undefined) | 42.3 |
| Cc1nc(-c2ccccc2)sc1CNC1CCc2ncnn2C1 (centres undefined) | 8.64 |
| CC(C)CCc1noc(C[S+]([O-])CC(=O)NCc2ccccc2)n1 (centres undefined) | 55.3 |
| CSC(C)C(=O)N(C)C1CCN(c2ccc(Cl)cc2)CC1 (centres undefined) | 35.5 |
| CC(C)(C)c1ncc(CNCC2CCCN2c2cccnn2)s1 (centres undefined) | 31.3 |
| Cc1noc(C)c1S(=O)(=O)NC(=O)COc1ccc2c(c1)CCC2 | 45.3 |
| Cc1cc(F)ccc1-c1cc(NCCO)nc2[nH]ccc12 | -13.1 |
| COc1ccc(C(=O)N2CCCCC2c2nccs2)c(OC)c1 (centres undefined) | 7.12 |
| Cc1nn(C)c(C)c1S(=O)(=O)N1CC[C@@H]2O[C@@H](C)C[C@H]2C1 | 7.5 |
| N#Cc1cnc2ccccc2c1N1CCC(C(=O)O)CC1 | 35.7 |
| O=S(=O)(Cc1ccccc1)NCC1CCN(c2cnccn2)CC1 | -45.8 |
| OC1(CN2CCCCC2)CCN(c2cccc(C(F)(F)F)n2)C1 (centres undefined) | 46.7 |
| O=C1CC(c2ccc(CO)o2)c2cnn(Cc3ccco3)c2N1 (centres undefined) | 67.6 |
| Cc1nc(-c2nc(C(=O)NC3CC3)c3ccccn23)cn1C(C)C | 43 |
| COCCN(Cc1nccs1)c1nc2c(s1)c(C)nn2C | 22 |
| Cc1ccsc1C(=O)N1CCC(Nc2cccnc2)CC1 | -36.6 |
| Cc1ccnc(NC(=O)C2CCCO2)c1 (centres undefined) | 62.3 |

| SMILES | INHIBITION [%] |
| --- | --- |
| O=C(Nc1ccccn1)N(CCO)Cc1ccccc1Br | 10.2 |
| COc1cc(C2SCC(=O)Nc3ccsc32)cc(OC)c1O (centres undefined) | 43.7 |
| COc1ccc(CNC(=O)NCCc2csc(C)n2)cn1 | 36.1 |
| CCc1ccccc1CNC(=O)NCc1cnn(C)c1 | 13.9 |
| CCc1cc(N(C)Cc2ccncn2)n2nccc2n1 | 10.4 |
| O=C1NC2(CCN(CC3CC3)CC2)CC1c1ccccc1 (centres undefined) | 52.6 |
| OCc1csc(N2CCCC(COc3cccc(F)c3)C2)n1 (centres undefined) | 39.9 |
| CCO[C@H]1CC[C@H]2[C@H]1OCCN2C(=O)c1nn(C)c2ccccc12 | 67.3 |
| CN1CCc2[nH]cnc2C12CCN(Cc1ccc3nsnc3c1)CC2 | 33.4 |
| Cc1cnc(NC(C)Cc2cccnc2)nc1N(C)C (centres undefined) | 55 |
| Cc1noc(C)c1CN1CCc2ncc(Cn3cccn3)n2CC1 | 26 |
| Cc1cc(C(=O)NC2CCN(c3ncccc3C#N)CC2)no1 | 5.23 |
| Cc1cnn(CC2CCCCN2CC(=O)Nc2cccnc2)c1 (centres undefined) | 33.4 |
| CCc1noc(C(C)N2CCN(CCN3CCCC3=O)CC2)n1 (centres undefined) | -0.113 |
| CNC(=O)CN1CCCC12CCN(C(=O)c1ccccc1F)CC2 | -35.6 |
| Cc1ccnc(NC(=O)CCNC(=O)c2ccccc2Cl)c1 | 30.2 |
| CN(C)c1nc(N)nc(CN2CCC(c3nc4ccccc4o3)CC2)n1 | 45.4 |
| Cc1cc(NC(=O)CN2CCCC2c2noc(C(C)C)n2)no1 (centres undefined) | 50.3 |
| CS(=O)(=O)N1CCC2(CCN(C(=O)c3cccnc3)CC2)C1 | 58.8 |
| COCCc1noc(CN2CCCCC2Cn2cccn2)n1 (centres undefined) | -2.33 |
| CC(C)N(CCS(C)(=O)=O)Cc1csc(-c2ccccc2F)n1 | 33.2 |
| CCC(=O)N1CCC2(CC1)CC(CC(=O)N(C)C)c1ccc(F)cc12 (centres undefined) | 51.2 |
| CC(C)c1nnc2n1CCN(c1nn3cc(C(C)(C)C)nc3s1)C2 | -34.6 |

| SMILES | INHIBITION [%] |
| --- | --- |
| CO[C@H]1CCN(S(=O)(=O)N(C)C)[C@@H]2CN(Cc3cccnc3)C[C@H]12 | -18.5 |
| CCc1cc(C(=O)N2CCCn3nc(CCC(=O)O)cc3C2)cs1 | 22.8 |
| O=C1NCCN1C(CNS(=O)(=O)C1CC1)Cc1cccc(F)c1 (centres undefined) | 20.1 |
| CC(C)CC(=O)N1CC[C@H]2N(C)CC[C@@]2(C(=O)Nc2ccccc2)CC1 | 42.5 |
| Cc1ccc2c(c1)CN(C(=O)c1ccccc1F)C(CN(C)C)CO2 (centres undefined) | 23.9 |
| O=C(C1CC(c2cccc(F)c2)=NO1)N1CCc2ccccc21 (centres undefined) | -12.2 |
| Cc1oc(-c2cccs2)nc1C(=O)N1CCCC1Cn1cccn1 (centres undefined) | 36.1 |
| COC(=O)CCC(=O)N1CCC2(CN(Cc3ccccc3F)C2)C1 | 22.4 |
| COc1c(Br)c(C(=O)NC2CCCC2)nn1C | 71.4 |
| COCc1ncn2c1CN(S(=O)(=O)c1cccc(OC)c1)CC2 | 62.4 |
| CN1CCN(c2ccc(F)cc2C(N)=O)CC1 | 58.7 |
| O=C(NCc1ccc2[nH]c(=O)[nH]c2c1)c1ccc(CN2CCCC2)o1 | 56.2 |
| COc1cccc(S(=O)(=O)NC(=O)C2CC(c3ccccc3)=NO2)c1 (centres undefined) | -24.7 |
| Cc1nc(C)c(CC(=O)Nc2nnc(C3CC3)s2)c(=O)[nH]1 | -0.18 |
| CN(C)CCN(CC1CCCO1)S(=O)(=O)NCc1ccccc1 (centres undefined) | 19.4 |
| CC(C)c1noc(-c2ccc(NC(=O)NCC(O)C(C)C)cc2)n1 (centres undefined) | -132 |
| COCCN1CCC(c2nc3ccc(NC4CCC4)cn3n2)CC1 | 57.5 |
| COCCN1CC(C(=O)N(CCN(C)C)Cc2ccc(C)s2)CC1=O (centres undefined) | 38.3 |
| O=C(CN1CCCC1CCCO)NCc1ccccn1 (centres undefined) | 29.4 |
| CN1CCCC(Cc2cncc(Br)c2)CC1 (centres undefined) | 44.9 |
| CC(C(=O)NCc1ccnc(N2CCCCCC2)c1)n1cccn1 (centres undefined) | -39.6 |
| CC(C1CCN(Cc2c(Cl)cncc2Cl)CC1)N1CCN(C)CC1 (centres undefined) | 51.3 |
